Test results taken from PubChem BioAssay.
Active and inactive are the calls of the source.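 How the source made its calls: active means inhibition at or above 50% at 10 µM; inactive means inhibition below 50%.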

experiment: blockers of RIG-like receptor reporter activation – cell-based, Sendai virus stimulus, luciferase, 10K MLSCN set, TLR/RLR signaling modifier project, primary screen (AID 602276); conditions: HEK293 RL24 IRF3 luciferase reporter, at 10 µM, hits give high values;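 further: firefly luciferase from ISG56 promoter only with Renilla not read in this screen; 0% = Sendai virus plus DMSO and 100% = medium plus DMSO without virus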

SMILES	inhibition
Cc1nnc2n(-c3ccccc3)c(=O)c3c4c(sc3n12)CCCC4	-14.4% (inactive)
Cc1c(NC(=O)c2ccc(=O)oc2)c(=O)n(-c2ccccc2)n1C	22.3% (inactive)
Cc1nc2sc(C#N)c(N)c2c2c1CCCC2	-2.92% (inactive)
Fc1ccc(-c2cnc[nH]2)cc1	-22.9% (inactive)
CC(CCc1ccccc1)NCC(O)c1ccc(O)c(C(N)=O)c1 (configuration not stated)	-17.5% (inactive)
CCOC(=O)c1ccc2nc(NC(NC(C)=O)(C(=O)OC)C(F)(F)F)sc2c1 (configuration not stated)	133% (active)
COc1cccc(N2C(=O)C(O)=C(C(C)=O)C2c2ccc(OC)c(OC)c2)c1 (configuration not stated)	5.42% (inactive)
CCCCOc1ccccc1C(=O)NCCCC(=O)O	12.9% (inactive)
COc1ccc(CCn2c(=N)c(C#N)cc3c(=O)n4ccccc4nc32)cc1	13.2% (inactive)
O=C(NC1CCS(=O)(=O)C1)c1c(NC(=O)C2COc3ccccc3O2)sc2c1CCCC2 (configuration not stated)	17.1% (inactive)
Cc1nn(-c2ccccc2)c2c1C(=O)NC(=O)C(C)(C)C2	14.6% (inactive)
O=C(Nc1ccccn1)NC(C(F)(F)F)C(F)(F)F	0.13% (inactive)
CCC(NC(=O)Nc1cc(OC)c(OC)c(OC)c1)(C(F)(F)F)C(F)(F)F	20% (inactive)
COC(=O)C(NC(C)=O)(Nc1ccccn1)C(F)(F)F (configuration not stated)	12.5% (inactive)
CC1(C)CNC(=O)c2sc(N3CCOCC3)nc2C1	17.2% (inactive)
CCN1CCc2c(C#N)c(N3CCCCC3)nc(NCc3ccccc3)c2C1	14.7% (inactive)
CCOC(=O)CNC(=O)Nc1ccccc1C(=O)OC	10.2% (inactive)
